In PubChem BioAssay (NCI):
This is part of a sample that, as a whole, favours compounds with a hit. Of some 83,000 tested, about 20% had one in any assay.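 Cell lines were cultured in 96-well plates, exposed to a single compound concentration, and assessed for percent growth 48 hours later.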 The source made the active and inactive calls. The calls were made as follows: active = growth percent below 10; inactive = the rest.

Columns and labels:
Experiment in all cases: NCI-60 one-dose screen, 48 h (100 = growth as untreated, 0 = no growth, -100 = all killed)
Conditions in all cases: 10 µM unless noted
RPMI-8226 leukemia = test system: RPMI-8226 leukemia
OVCAR-8 ovarian = test system: OVCAR-8 ovarian
OVCAR-5 ovarian = test system: OVCAR-5 ovarian
OVCAR-4 ovarian = test system: OVCAR-4 ovarian
SK-OV-3 ovarian = test system: SK-OV-3 ovarian
IGROV1 ovarian = test system: IGROV1 ovarian
OVCAR-3 ovarian = test system: OVCAR-3 ovarian
HS 578T breast = test system: HS 578T breast
NCI/ADR-RES ovarian = test system: NCI/ADR-RES ovarian

Measured: growth

CN1CCN(C(=O)[C@]23CCC(C)(C)C[C@@H]2C2=CC[C@@H]4[C@@]5(C)Cc6c([nH]c7ccccc67)C(C)(C)[C@@H]5CC[C@@]4(C)[C@]2(C)CC3)CC1
inactive: RPMI-8226 leukemia 71.6% | OVCAR-8 ovarian 79.6% | OVCAR-5 ovarian 79.8% | OVCAR-4 ovarian 72% | SK-OV-3 ovarian 76.8% | IGROV1 ovarian 84.4% | OVCAR-3 ovarian 78.3% | HS 578T breast 73.2% | NCI/ADR-RES ovarian 89.9%

CCN(CC)CCNc1ccc(C)c2sc3cc(C)ccc3c(=O)c12
inactive: RPMI-8226 leukemia 10.4% | OVCAR-8 ovarian 57% | OVCAR-5 ovarian 79.5% | OVCAR-4 ovarian 85.3% | SK-OV-3 ovarian 74.8% | IGROV1 ovarian 52.4% | OVCAR-3 ovarian 76.6% | HS 578T breast 73% | NCI/ADR-RES ovarian 59.2%

C[C@H]1[C@H]2C3=CC[C@@H]4[C@@]5(C)C/C(=C/c6ccncc6)C(=O)C(C)(C)[C@@H]5CC[C@@]4(C)[C@]3(C)CC[C@@]2(C(=O)N2CCN(C)CC2)CC[C@@H]1C
inactive: RPMI-8226 leukemia 50.2% | OVCAR-8 ovarian 76.7% | OVCAR-5 ovarian 86.7% | OVCAR-4 ovarian 73.6% | SK-OV-3 ovarian 82.9% | IGROV1 ovarian 84% | OVCAR-3 ovarian 76.3% | HS 578T breast 70% | NCI/ADR-RES ovarian 80.6%

CNC(=O)c1c(NC(=O)c2ccc(C(C)(C)C)cc2)sc2c1CCC(=O)C2
inactive: OVCAR-8 ovarian 15.7% | HS 578T breast 24.2%
active: RPMI-8226 leukemia -20.6% | OVCAR-5 ovarian 9.12% | OVCAR-4 ovarian -66.4% | SK-OV-3 ovarian 0.618% | IGROV1 ovarian 4.71% | OVCAR-3 ovarian -21.4% | NCI/ADR-RES ovarian 8.75%

C=C(C)[C@@H]1CC[C@]2(C(=O)NCC(=O)O)CC[C@]3(C)[C@H](CC[C@@H]4[C@@]5(C)Cc6c([nH]c7ccccc67)C(C)(C)[C@@H]5CC[C@]43C)[C@@H]12
inactive: RPMI-8226 leukemia 79.8% | OVCAR-8 ovarian 78.4% | OVCAR-5 ovarian 107% | OVCAR-4 ovarian 75.9% | SK-OV-3 ovarian 75.1% | IGROV1 ovarian 83.3% | OVCAR-3 ovarian 90.5% | HS 578T breast 56.9% | NCI/ADR-RES ovarian 95.4%

Cc1nc(Nc2ccc(NC(=S)Nc3ccccc3)cc2)nc2nc(Nc3cccc(Cl)c3)[nH]c(=O)c12
inactive: RPMI-8226 leukemia 57.2% | OVCAR-8 ovarian 97.2% | OVCAR-5 ovarian 101% | OVCAR-4 ovarian 102% | SK-OV-3 ovarian 95.7% | OVCAR-3 ovarian 139% | HS 578T breast 67.1% | NCI/ADR-RES ovarian 110%

Cn1ncc2c(Nc3ccc(Br)cc3)nc(Nc3ccc(Br)cc3)nc21
inactive: RPMI-8226 leukemia 23.2% | OVCAR-8 ovarian 59.6% | OVCAR-5 ovarian 56.9% | OVCAR-4 ovarian 51.9% | SK-OV-3 ovarian 78.1% | IGROV1 ovarian 48.9% | OVCAR-3 ovarian 68.2% | NCI/ADR-RES ovarian 21.5%

CN(C)c1cnccn1
inactive: RPMI-8226 leukemia 65.2% | OVCAR-8 ovarian 92.5% | OVCAR-5 ovarian 114% | OVCAR-4 ovarian 82.3% | SK-OV-3 ovarian 90.9% | IGROV1 ovarian 91.1% | OVCAR-3 ovarian 104% | NCI/ADR-RES ovarian 88.6%

C=C(C)[C@@H]1CC[C@]2(CNCCO)CC[C@]3(C)[C@H](CC[C@@H]4[C@@]5(C)CCC(N)[C@@](C)(CO)[C@@H]5CC[C@]43C)[C@@H]12 (stereo partly specified)
active: RPMI-8226 leukemia -45.1% | OVCAR-3 ovarian -43.4%
inactive: OVCAR-8 ovarian 10.7% | OVCAR-5 ovarian 63.8% | OVCAR-4 ovarian 46.2% | SK-OV-3 ovarian 75% | IGROV1 ovarian 61.6% | NCI/ADR-RES ovarian 83%

CC(C)OC(=O)OCOP(=O)(OCOC(=O)OC(C)C)C1CCCN(O)C1=O (stereo unspecified)
inactive: RPMI-8226 leukemia 11.8% | OVCAR-5 ovarian 73.4% | OVCAR-4 ovarian 36% | OVCAR-3 ovarian 33.5% | NCI/ADR-RES ovarian 39.2%
active: OVCAR-8 ovarian 2.91% | SK-OV-3 ovarian 5.92% | HS 578T breast 7.77%

O[C@H]1CO[C@H]2[C@@H]1OC[C@@H]2Oc1ccc(Nc2nc(Nc3ccc(F)c(Cl)c3)ncc2F)cc1Cl
inactive: RPMI-8226 leukemia 116% | OVCAR-8 ovarian 111% | OVCAR-5 ovarian 105% | OVCAR-4 ovarian 96.9% | SK-OV-3 ovarian 110% | OVCAR-3 ovarian 103% | HS 578T breast 98.7% | NCI/ADR-RES ovarian 97.6%

Cc1nc(Nc2ccccn2)sc1C(=O)/C=C/c1ccc(Br)cc1
inactive: RPMI-8226 leukemia 42.5% | OVCAR-8 ovarian 78.2% | OVCAR-5 ovarian 95.2% | OVCAR-4 ovarian 81.9% | IGROV1 ovarian 77.7% | OVCAR-3 ovarian 48.4% | HS 578T breast 77.9% | NCI/ADR-RES ovarian 57.7%

C=C1c2c(C)nn(-c3ccc(N)cc3)c2N(C)C23CC1C1(C)c4c(C)nn(-c5ccc(N)cc5)c4N(C)C(C)(CC12)C3 (stereo unspecified)
inactive: RPMI-8226 leukemia 40.9% | OVCAR-8 ovarian 71% | OVCAR-5 ovarian 101% | OVCAR-4 ovarian 70.7% | SK-OV-3 ovarian 70.6% | IGROV1 ovarian 100% | OVCAR-3 ovarian 78.4% | NCI/ADR-RES ovarian 78.8%

COc1ccc(C2=NC(=O)NC2c2ccc(OC)cc2)cc1 (stereo unspecified)
inactive: RPMI-8226 leukemia 57.4% | OVCAR-8 ovarian 97.6% | OVCAR-5 ovarian 77.8% | OVCAR-4 ovarian 74.8% | SK-OV-3 ovarian 66.4% | IGROV1 ovarian 77.8% | OVCAR-3 ovarian 69%
active: NCI/ADR-RES ovarian 1.85%

O=[N+]([O-])c1ccccc1C(O)Cc1ccc2ccccc2n1 (stereo unspecified)
inactive: RPMI-8226 leukemia 95.1% | OVCAR-8 ovarian 97.2% | OVCAR-5 ovarian 91.1% | OVCAR-4 ovarian 92.8% | SK-OV-3 ovarian 84.9% | OVCAR-3 ovarian 93.2% | HS 578T breast 98.9% | NCI/ADR-RES ovarian 93%

COc1ccc(N(C)c2nc(Cl)nc3cnn(C)c23)cc1
inactive: RPMI-8226 leukemia 28.2% | OVCAR-8 ovarian 12.6% | OVCAR-5 ovarian 33% | OVCAR-4 ovarian 48.2% | SK-OV-3 ovarian 10.6% | HS 578T breast 37.8%
active: NCI/ADR-RES ovarian 2.72%

CC1=CC(=O)C(C(C)C)=CC1=Nc1cc(Br)c(O)c(Br)c1
active: RPMI-8226 leukemia -8.71% | OVCAR-3 ovarian -9.25% | NCI/ADR-RES ovarian -22.9%
inactive: OVCAR-8 ovarian 31.1% | OVCAR-5 ovarian 29.4% | OVCAR-4 ovarian 37.2% | SK-OV-3 ovarian 19.6% | IGROV1 ovarian 22.9%

C=C1c2c(C)nn(-c3ccc(NC(C)=O)cc3)c2N(C)C23CC1C1(C)c4c(C)nn(-c5ccc(NC(C)=O)cc5)c4N(C)C(C)(CC12)C3 (stereo unspecified)
inactive: OVCAR-8 ovarian 40.8% | OVCAR-5 ovarian 78.1% | SK-OV-3 ovarian 48.5% | IGROV1 ovarian 64.8% | OVCAR-3 ovarian 34.3% | HS 578T breast 62.6% | NCI/ADR-RES ovarian 43.4%
active: RPMI-8226 leukemia -50.5%

COC1(CC[C@@H](C)COC2OC(CO)C(O)C(O)C2O)O[C@H]2C[C@H]3[C@@H]4CC=C5C[C@@H](OC6OC(CO)C(OC7OC(C)C(O)C(O)C7O)C(O)C6OC6OC(C)C(O)C(O)C6O)CC[C@]5(C)[C@H]4CC[C@]3(C)[C@H]2[C@@H]1C (stereo partly specified)
active: RPMI-8226 leukemia -56.3% | OVCAR-8 ovarian -64.6% | OVCAR-5 ovarian -86.6% | OVCAR-4 ovarian -64.7% | SK-OV-3 ovarian -71.8% | IGROV1 ovarian -78.6% | OVCAR-3 ovarian -73.6% | NCI/ADR-RES ovarian -75.6%

CS(=O)(=O)c1ccc(-c2[nH]c3ccc(F)cc3c2/C=N/O)cc1
inactive: RPMI-8226 leukemia 90.4% | OVCAR-8 ovarian 90.3% | OVCAR-5 ovarian 91.4% | OVCAR-4 ovarian 97.1% | SK-OV-3 ovarian 69.8% | IGROV1 ovarian 89.9% | HS 578T breast 92.2% | NCI/ADR-RES ovarian 107%

CCCCCCN(CCCCCC)CC(O)c1cccc2ccc(Cl)cc12 (stereo unspecified)
inactive: RPMI-8226 leukemia 31.2% | OVCAR-8 ovarian 93.8% | OVCAR-5 ovarian 69.3% | OVCAR-4 ovarian 70% | IGROV1 ovarian 40.8% | OVCAR-3 ovarian 63.2% | HS 578T breast 61.2% | NCI/ADR-RES ovarian 66.9%

COc1cc(-c2cc(-c3ccc(Nc4nc(Nc5ccccc5)nc(Nc5ccc(Cl)cc5)n4)cc3)nc(N)n2)cc(OC)c1OC
inactive: RPMI-8226 leukemia 40.1% | OVCAR-8 ovarian 60.1% | OVCAR-5 ovarian 70% | OVCAR-4 ovarian 49.9% | SK-OV-3 ovarian 113% | IGROV1 ovarian 39.2% | OVCAR-3 ovarian 63.8% | NCI/ADR-RES ovarian 50.9%

CN(CCCCCCCCNc1ccnc2ccccc12)Cc1ccc(-c2ccc(-c3ccc(C#N)cc3)s2)cc1
active: RPMI-8226 leukemia -44.4% | OVCAR-8 ovarian -52.5% | OVCAR-5 ovarian -40.6% | OVCAR-4 ovarian -57.9% | SK-OV-3 ovarian -72.6% | IGROV1 ovarian -86.4% | OVCAR-3 ovarian -79.1% | NCI/ADR-RES ovarian -68.3%

CS(=O)(=O)c1ccc(-c2nc3cc(Cl)ccc3n2CC(=O)NO)cc1
inactive: RPMI-8226 leukemia 90.9% | OVCAR-8 ovarian 88.3% | OVCAR-5 ovarian 100% | OVCAR-4 ovarian 87.6% | SK-OV-3 ovarian 96.4% | IGROV1 ovarian 88.4% | HS 578T breast 93.2% | NCI/ADR-RES ovarian 108%

COc1cc(/C=C/C(=O)c2ccc(Nc3nc(Nc4ccccc4)nc(Nc4ccc(Cl)cc4)n3)cc2)cc(OC)c1OC
inactive: OVCAR-8 ovarian 41.1% | OVCAR-5 ovarian 55.1% | OVCAR-4 ovarian 61% | SK-OV-3 ovarian 79.5% | IGROV1 ovarian 54.8% | OVCAR-3 ovarian 48% | NCI/ADR-RES ovarian 21.8%
active: RPMI-8226 leukemia -4.87%

CN1CCC(=C2c3ccccc3C=Cc3ccccc32)CC1
inactive: RPMI-8226 leukemia 72.7% | OVCAR-8 ovarian 85.4% | OVCAR-5 ovarian 108% | OVCAR-4 ovarian 72.9% | SK-OV-3 ovarian 97.6% | IGROV1 ovarian 72.7% | OVCAR-3 ovarian 104% | NCI/ADR-RES ovarian 75.6%

CN(C)c1ccc(-c2cc(-c3ccc(Nc4nc(Nc5ccccc5)nc(Nc5ccc(Cl)cc5)n4)cc3)nc(N)n2)cc1
inactive: RPMI-8226 leukemia 34.1% | OVCAR-8 ovarian 51.3% | OVCAR-5 ovarian 36.6% | OVCAR-4 ovarian 49.6% | SK-OV-3 ovarian 85.4% | IGROV1 ovarian 39.2% | OVCAR-3 ovarian 49.5% | NCI/ADR-RES ovarian 15.5%

CCCCCCCCc1cc[n+](CC(=O)c2ccc(Br)cc2)cc1
inactive: OVCAR-5 ovarian 51.9% | OVCAR-4 ovarian 18.8% | SK-OV-3 ovarian 22% | NCI/ADR-RES ovarian 93.3%
active: RPMI-8226 leukemia -9.98% | OVCAR-8 ovarian -65.8% | IGROV1 ovarian 1.68% | HS 578T breast -29.2%

COc1ccc(-c2cc(-c3ccc(Nc4nc(Nc5ccccc5)nc(Nc5ccc(Cl)cc5)n4)cc3)nc(N)c2C#N)cc1
active: RPMI-8226 leukemia -29.6% | OVCAR-5 ovarian -38.7% | OVCAR-4 ovarian 4.19% | IGROV1 ovarian -18.4% | OVCAR-3 ovarian -96.1% | NCI/ADR-RES ovarian 2.12%
inactive: OVCAR-8 ovarian 31.9% | SK-OV-3 ovarian 86.8%
